In ChEMBL document CHEMBL1961873, “Compounds: GSK PKIS; Assays: Nanosyn kinase panel” (2012):

How the values were obtained:
[1] = molecular target: Protein kinase C gamma type (Homo sapiens) (UniProt P05129); details: at 1 µM;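 note: each value is an averaged percent inhibition of the enzyme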
[2] = molecular target: T1, Protein kinase C iota type (Homo sapiens) (UniProt P41743); details: at 0.1 µM
T1 sequence (whole entry): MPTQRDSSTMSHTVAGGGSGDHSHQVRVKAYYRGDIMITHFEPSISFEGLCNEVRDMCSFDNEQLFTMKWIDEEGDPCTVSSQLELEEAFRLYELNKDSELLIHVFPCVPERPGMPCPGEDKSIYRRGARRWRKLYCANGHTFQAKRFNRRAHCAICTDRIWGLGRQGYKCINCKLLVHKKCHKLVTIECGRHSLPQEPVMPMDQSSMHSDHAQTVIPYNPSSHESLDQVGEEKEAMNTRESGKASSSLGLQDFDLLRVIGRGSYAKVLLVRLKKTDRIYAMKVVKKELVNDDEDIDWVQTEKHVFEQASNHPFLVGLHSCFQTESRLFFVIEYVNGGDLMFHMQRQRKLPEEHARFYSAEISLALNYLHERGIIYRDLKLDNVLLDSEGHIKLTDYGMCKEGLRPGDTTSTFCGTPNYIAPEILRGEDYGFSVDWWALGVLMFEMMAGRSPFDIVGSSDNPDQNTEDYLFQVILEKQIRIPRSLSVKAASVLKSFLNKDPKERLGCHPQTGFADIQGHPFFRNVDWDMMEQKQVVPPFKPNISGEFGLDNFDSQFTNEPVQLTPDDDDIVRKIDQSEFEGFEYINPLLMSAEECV

[3] = molecular target: T1, Protein kinase C iota type (Homo sapiens); details: at 1 µM
[4] = molecular target: Protein kinase C theta type (Homo sapiens) (UniProt Q04759); details: at 0.1 µM
Sequence of Protein kinase C theta type (Homo sapiens) (Q04759 whole entry, looked up): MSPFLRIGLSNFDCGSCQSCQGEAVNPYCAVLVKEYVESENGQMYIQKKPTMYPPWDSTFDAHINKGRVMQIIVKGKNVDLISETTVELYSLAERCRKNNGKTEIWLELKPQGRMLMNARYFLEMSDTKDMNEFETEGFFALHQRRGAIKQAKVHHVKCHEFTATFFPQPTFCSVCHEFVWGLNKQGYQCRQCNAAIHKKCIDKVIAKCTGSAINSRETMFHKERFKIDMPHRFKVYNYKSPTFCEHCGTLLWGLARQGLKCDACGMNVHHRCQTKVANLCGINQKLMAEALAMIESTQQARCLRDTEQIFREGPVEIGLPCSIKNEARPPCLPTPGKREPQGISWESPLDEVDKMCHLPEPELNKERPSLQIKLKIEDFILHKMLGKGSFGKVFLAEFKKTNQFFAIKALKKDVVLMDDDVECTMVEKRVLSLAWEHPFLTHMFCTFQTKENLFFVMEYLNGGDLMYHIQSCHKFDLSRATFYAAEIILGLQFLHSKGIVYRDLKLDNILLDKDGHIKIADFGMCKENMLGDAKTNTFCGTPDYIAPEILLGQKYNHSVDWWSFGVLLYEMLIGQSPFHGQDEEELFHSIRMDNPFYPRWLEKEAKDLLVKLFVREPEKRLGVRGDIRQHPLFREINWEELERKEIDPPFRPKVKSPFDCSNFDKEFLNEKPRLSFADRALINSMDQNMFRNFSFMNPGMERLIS

[5] = molecular target: Protein kinase C theta type (Homo sapiens) (UniProt Q04759); details: at 1 µM
[6] = molecular target: Protein kinase C beta type (Homo sapiens) (UniProt P05771); details: at 0.1 µM
Sequence of Protein kinase C beta type (Homo sapiens) (P05771 2-671 limits assumed): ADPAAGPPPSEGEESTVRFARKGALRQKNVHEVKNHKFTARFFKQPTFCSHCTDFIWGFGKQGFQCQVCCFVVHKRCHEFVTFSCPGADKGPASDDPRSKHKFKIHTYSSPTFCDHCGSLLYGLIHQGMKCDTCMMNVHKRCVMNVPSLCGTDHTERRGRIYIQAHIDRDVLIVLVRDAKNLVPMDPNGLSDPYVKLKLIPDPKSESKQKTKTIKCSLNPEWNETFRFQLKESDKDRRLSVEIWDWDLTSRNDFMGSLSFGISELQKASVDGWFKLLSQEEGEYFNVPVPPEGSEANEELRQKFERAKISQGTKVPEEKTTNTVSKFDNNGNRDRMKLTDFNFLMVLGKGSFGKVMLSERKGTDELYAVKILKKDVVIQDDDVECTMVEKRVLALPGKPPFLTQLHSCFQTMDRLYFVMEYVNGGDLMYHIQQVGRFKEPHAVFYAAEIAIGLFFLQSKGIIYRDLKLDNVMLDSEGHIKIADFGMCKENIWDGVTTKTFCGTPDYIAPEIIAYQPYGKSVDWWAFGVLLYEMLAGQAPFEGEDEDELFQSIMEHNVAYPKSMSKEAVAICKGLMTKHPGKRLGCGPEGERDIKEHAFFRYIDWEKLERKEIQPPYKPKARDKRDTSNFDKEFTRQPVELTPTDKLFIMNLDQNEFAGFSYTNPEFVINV

[7] = molecular target: Protein kinase C beta type (Homo sapiens) (UniProt P05771); details: at 1 µM
[8] = molecular target: T2, Serine/threonine-protein kinase D1 (Homo sapiens) (UniProt Q15139); details: at 0.1 µM
T2 sequence (whole entry): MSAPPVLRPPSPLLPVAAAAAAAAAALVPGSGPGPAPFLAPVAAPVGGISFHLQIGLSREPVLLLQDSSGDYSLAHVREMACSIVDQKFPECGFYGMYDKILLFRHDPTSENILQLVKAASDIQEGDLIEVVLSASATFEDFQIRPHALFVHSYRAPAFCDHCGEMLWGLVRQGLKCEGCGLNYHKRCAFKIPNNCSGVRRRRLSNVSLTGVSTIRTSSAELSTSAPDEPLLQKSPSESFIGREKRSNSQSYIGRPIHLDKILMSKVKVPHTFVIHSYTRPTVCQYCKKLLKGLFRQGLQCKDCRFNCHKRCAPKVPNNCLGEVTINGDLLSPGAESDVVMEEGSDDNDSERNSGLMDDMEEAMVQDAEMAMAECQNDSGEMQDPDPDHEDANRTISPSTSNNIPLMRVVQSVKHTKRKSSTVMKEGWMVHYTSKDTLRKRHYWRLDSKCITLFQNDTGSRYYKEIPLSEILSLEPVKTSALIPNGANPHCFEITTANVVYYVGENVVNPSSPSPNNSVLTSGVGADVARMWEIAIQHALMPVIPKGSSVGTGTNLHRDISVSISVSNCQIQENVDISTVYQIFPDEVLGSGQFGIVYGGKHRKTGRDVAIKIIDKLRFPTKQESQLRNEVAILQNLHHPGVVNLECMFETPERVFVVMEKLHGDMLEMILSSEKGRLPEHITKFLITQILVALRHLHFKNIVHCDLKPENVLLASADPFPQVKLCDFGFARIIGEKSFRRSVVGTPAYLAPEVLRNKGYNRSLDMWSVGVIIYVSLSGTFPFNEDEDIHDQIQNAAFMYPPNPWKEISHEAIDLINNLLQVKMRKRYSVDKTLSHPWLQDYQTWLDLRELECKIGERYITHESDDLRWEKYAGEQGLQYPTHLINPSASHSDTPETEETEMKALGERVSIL

[9] = molecular target: T2, Serine/threonine-protein kinase D1 (Homo sapiens); details: at 1 µM
[10] = molecular target: T3, Serine/threonine-protein kinase D2 (Homo sapiens) (UniProt Q9BZL6); details: at 0.1 µM
T3 sequence (whole entry): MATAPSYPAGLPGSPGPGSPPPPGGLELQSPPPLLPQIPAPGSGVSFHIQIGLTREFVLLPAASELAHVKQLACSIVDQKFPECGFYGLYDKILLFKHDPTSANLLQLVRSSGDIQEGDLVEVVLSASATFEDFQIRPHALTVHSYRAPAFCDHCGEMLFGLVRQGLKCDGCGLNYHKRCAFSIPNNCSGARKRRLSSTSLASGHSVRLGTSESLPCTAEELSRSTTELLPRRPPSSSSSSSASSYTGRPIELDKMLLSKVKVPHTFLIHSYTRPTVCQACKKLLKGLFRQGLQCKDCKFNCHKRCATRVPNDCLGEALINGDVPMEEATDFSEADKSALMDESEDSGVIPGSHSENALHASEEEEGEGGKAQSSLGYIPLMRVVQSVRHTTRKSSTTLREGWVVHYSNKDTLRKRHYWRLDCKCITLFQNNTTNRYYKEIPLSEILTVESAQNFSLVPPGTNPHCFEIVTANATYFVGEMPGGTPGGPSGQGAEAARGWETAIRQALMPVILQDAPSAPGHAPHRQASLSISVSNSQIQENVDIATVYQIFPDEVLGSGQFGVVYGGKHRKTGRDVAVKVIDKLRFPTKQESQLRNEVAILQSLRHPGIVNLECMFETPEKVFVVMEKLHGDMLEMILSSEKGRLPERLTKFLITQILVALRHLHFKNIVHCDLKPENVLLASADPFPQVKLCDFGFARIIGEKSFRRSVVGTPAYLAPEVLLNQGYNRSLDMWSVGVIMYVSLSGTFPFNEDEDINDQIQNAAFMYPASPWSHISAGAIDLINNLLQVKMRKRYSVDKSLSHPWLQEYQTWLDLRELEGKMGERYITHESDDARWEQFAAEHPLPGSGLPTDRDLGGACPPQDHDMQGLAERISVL

[11] = molecular target: T3, Serine/threonine-protein kinase D2 (Homo sapiens); details: at 1 µM
[12] = molecular target: T4, Serine/threonine-protein kinase D3 (Homo sapiens) (UniProt O94806); details: at 0.1 µM
T4 sequence (whole entry): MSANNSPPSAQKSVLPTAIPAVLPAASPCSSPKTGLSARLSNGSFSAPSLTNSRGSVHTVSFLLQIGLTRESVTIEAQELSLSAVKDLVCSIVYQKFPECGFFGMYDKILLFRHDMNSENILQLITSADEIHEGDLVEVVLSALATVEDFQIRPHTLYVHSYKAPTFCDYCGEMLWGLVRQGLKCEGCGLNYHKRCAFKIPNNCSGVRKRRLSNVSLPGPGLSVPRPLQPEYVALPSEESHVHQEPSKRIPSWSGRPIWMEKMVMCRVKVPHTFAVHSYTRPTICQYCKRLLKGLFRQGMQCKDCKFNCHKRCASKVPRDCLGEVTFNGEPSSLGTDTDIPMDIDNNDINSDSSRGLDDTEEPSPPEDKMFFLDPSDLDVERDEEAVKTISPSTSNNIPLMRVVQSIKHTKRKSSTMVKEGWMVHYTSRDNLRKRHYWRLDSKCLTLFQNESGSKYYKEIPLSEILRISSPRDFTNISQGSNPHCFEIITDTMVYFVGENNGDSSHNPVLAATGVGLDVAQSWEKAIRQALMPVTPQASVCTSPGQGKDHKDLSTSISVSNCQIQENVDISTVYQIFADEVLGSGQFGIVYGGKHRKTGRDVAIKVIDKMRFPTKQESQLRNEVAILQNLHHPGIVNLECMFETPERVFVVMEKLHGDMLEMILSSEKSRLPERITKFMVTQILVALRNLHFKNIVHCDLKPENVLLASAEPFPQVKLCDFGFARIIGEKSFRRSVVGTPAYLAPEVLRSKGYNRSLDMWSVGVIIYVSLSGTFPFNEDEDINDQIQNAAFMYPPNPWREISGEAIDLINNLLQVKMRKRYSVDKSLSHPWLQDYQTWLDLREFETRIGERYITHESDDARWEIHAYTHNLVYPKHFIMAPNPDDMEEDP

[13] = molecular target: T4, Serine/threonine-protein kinase D3 (Homo sapiens); details: at 1 µM
[14] = molecular target: T5, cGMP-dependent protein kinase 1 (Homo sapiens) (UniProt Q13976); details: at 0.1 µM
T5 sequence (whole entry): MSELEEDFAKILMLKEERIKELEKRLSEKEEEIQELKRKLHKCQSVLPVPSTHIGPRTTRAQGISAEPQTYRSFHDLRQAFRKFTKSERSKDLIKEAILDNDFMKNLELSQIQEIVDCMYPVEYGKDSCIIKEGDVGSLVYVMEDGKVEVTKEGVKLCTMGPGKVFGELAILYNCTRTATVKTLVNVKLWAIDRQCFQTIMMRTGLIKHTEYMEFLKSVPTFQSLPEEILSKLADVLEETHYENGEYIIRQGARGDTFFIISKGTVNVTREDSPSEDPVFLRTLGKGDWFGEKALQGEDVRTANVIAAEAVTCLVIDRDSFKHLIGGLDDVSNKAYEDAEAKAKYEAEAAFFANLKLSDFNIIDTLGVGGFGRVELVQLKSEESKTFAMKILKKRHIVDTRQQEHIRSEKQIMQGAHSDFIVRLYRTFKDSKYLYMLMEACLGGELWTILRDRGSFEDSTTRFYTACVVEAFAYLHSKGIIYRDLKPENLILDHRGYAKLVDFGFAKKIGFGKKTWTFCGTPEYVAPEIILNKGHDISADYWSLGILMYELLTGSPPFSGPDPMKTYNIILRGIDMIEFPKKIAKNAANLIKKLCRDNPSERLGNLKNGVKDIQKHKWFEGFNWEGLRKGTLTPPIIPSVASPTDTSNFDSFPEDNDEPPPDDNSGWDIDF

[15] = molecular target: T5, cGMP-dependent protein kinase 1 (Homo sapiens); details: at 1 µM
[16] = molecular target: T6, cGMP-dependent protein kinase 2 (Homo sapiens) (UniProt Q13237); details: at 0.1 µM
T6 sequence (whole entry): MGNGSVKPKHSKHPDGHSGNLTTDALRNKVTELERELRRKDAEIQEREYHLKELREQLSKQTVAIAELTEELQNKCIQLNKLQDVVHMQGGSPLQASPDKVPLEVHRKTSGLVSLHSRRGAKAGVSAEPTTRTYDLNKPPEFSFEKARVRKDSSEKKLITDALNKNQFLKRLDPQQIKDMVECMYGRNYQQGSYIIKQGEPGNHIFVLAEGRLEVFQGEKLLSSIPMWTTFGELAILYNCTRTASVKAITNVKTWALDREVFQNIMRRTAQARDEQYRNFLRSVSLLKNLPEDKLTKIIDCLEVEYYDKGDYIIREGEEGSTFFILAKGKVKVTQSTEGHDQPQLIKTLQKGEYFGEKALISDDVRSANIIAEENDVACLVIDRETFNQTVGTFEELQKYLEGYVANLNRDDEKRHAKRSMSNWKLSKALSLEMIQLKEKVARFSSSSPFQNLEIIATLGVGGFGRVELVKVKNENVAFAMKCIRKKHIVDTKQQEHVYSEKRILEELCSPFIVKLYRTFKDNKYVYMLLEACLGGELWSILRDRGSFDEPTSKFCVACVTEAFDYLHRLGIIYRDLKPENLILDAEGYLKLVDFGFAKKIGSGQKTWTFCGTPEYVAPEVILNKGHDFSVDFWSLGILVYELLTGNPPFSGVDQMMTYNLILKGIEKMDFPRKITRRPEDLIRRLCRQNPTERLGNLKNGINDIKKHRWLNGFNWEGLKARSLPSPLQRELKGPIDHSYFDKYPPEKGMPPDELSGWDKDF

[17] = molecular target: T6, cGMP-dependent protein kinase 2 (Homo sapiens); details: at 1 µM
[18] = molecular target: T7, cAMP-dependent protein kinase catalytic subunit PRKX (Homo sapiens) (UniProt P51817); details: at 0.1 µM
T7 sequence (whole entry): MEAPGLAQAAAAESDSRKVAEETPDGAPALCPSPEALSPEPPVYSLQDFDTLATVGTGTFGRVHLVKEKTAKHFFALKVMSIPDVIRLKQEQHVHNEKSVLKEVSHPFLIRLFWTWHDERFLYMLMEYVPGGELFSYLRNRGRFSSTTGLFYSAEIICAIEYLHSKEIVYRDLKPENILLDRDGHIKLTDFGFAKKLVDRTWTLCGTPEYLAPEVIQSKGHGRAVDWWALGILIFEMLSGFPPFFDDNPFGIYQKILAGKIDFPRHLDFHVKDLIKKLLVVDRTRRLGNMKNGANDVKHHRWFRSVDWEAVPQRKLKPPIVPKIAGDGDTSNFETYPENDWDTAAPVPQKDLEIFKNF

[19] = molecular target: T7, cAMP-dependent protein kinase catalytic subunit PRKX (Homo sapiens); details: at 1 µM
[20] = molecular target: Rho-associated protein kinase 1 (Homo sapiens) (UniProt Q13464); details: at 0.1 µM;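 note: values are mean percent inhibition of ROCK1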
Sequence of Rho-associated protein kinase 1 (Homo sapiens) (Q13464 2-1354 limits assumed): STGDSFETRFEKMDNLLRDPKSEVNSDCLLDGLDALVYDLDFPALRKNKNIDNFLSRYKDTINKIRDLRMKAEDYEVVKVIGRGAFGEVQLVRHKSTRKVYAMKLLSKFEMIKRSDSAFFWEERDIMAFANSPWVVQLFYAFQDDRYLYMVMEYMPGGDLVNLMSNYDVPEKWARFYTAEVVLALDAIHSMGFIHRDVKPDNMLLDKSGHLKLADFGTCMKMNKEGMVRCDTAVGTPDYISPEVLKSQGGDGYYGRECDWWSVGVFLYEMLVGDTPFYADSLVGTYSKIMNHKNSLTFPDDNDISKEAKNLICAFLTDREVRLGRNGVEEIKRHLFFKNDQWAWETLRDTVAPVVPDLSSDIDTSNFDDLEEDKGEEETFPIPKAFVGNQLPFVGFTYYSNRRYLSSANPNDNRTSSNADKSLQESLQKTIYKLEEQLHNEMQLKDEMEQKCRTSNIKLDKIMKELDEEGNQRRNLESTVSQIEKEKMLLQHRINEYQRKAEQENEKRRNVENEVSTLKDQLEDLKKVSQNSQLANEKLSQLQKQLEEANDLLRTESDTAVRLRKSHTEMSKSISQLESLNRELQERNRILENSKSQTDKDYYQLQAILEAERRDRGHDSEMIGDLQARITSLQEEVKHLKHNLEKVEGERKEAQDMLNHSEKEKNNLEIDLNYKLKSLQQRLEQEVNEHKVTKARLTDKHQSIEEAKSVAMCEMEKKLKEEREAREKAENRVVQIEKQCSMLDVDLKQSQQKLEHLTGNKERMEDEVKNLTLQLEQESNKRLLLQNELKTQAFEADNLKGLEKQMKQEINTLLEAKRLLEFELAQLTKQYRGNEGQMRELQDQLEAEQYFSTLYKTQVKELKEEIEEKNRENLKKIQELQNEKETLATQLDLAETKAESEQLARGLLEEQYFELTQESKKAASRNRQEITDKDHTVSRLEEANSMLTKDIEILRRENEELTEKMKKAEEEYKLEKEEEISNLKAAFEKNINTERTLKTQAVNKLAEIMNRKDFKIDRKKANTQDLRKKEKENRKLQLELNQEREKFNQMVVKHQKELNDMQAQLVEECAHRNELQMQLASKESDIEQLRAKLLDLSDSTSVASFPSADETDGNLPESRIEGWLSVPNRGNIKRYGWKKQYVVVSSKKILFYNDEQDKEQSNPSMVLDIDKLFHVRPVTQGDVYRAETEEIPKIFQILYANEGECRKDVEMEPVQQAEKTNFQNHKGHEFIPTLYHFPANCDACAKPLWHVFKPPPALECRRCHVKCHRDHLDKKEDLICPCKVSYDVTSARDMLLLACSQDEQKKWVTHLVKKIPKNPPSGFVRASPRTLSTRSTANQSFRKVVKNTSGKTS

SMILES	inhibition [1] [%]	inhibition [2] [%]	inhibition [3] [%]	inhibition [4] [%]	inhibition [5] [%]	inhibition [6] [%]	inhibition [7] [%]	inhibition [8] [%]	inhibition [9] [%]	inhibition [10] [%]	inhibition [11] [%]	inhibition [12] [%]	inhibition [13] [%]	inhibition [14] [%]	inhibition [15] [%]	inhibition [16] [%]	inhibition [17] [%]	inhibition [18] [%]	inhibition [19] [%]	inhibition [20] [%]
COc1cc(C=NNc2ncnc3c2cnn3-c2ccccc2)ccc1O	12.4	1.32	5.26	0.44	0.62	1.72	5.98	1.65	3.18	1.16	2.86	2.52	3	1.67	1.52	2.05	4.06	1.55	1.36	0.41
CS(=O)(=O)CCNCc1nc(-c2ccc3ncnc(Nc4ccc(F)c(Cl)c4)c3c2)cs1	0.73	-0.92	-0.18	0.64	2.27	-0.23	2.18	1.88	2.6	0.4	2.87	1.23	1.58	1.73	3.32	0.95	2.67	0.91	1.76	1.23
